High-throughput results deposited in PubChem BioAssay by National Center for Advancing Translational Sciences (NCATS).
Shown are actives, neighbours in structure and some others; about 19% of the full set was active somewhere.
DT40 TDP1 no CPT: qHTS for Inhibitors of human tyrosyl-DNA phosphodiesterase 1 (TDP1): qHTS in cells in absence of CPT. 15% of 420,000 active. Potency, µM (top dose mostly 46.2 µM), without a hit: at the top dose activity change, negative = growth inhibition, most hits filed as inhibitors. DT40 Tdp1-/- hTDP1 cells, no CPT, ATP luminescence, 48 h; also: nearly all actives have a fitted effect of over 55% in size
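Luminescent ATP content (CellTiter-Glo) served as the growth readout. Knockout chicken DT40 cells expressing human TDP1 were exposed to compounds without camptothecin for a minimum 48 hr at 37 °C.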
HT1080 IDH1KD tx: qHTS for induction of synthetic lethality in tumor cells producing 2HG: qHTS for the HT-1080-IDH1KD cell line; HT-1080 IDH1 knockdown viability, ATP luminescence, 48 h; Potency, µM (highest dose often 46.1 µM), for the others: top-dose activity, negative = toxicity, most hits filed as cytotoxic; 2% of 360,000 active;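 also: 0% = DMSO wells and -100% = cell-free medium wells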
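Assay cells: HT-1080 with IDH1 knockdown, 750 per well, RPMI/5% FBS. Exposure: 48 h at 37 °C following 2 h pre-incubation. Read: CellTiter-Glo luminescence; fitted concentration-response, curve class assigned.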
DT40 TDP1 CPT: qHTS for Inhibitors of human tyrosyl-DNA phosphodiesterase 1 (TDP1): qHTS in cells in presence of CPT; chicken DT40 Tdp1-/-;hTDP1 cells + 20 nM CPT, ATP luminescence, 48 h; Potency, µM (doses to about 46.2 µM), for inactives: at the highest dose activity change, negative = growth inhibition, hits mostly inhibitors; 12% of 420,000 active; AID 686979, 2013; also: nearly all actives have a fitted effect of over 55% in size
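Cell growth measured by CellTiter-Glo luminescence after a minimum 48 h, 37 C compound exposure with 20 nM CPT in Tdp1-knockout DT40 cells stably expressing hTDP1, seeded 400/well; qHTS titration format.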
KB-V1 cytotox: qHTS assay for MDR1-selective chemotherapeutics: Primary screen using the drug-selected MDR subline cells KB-V1. Potency, µM (series often up to 46.1 µM), usual class: cytotoxic. 3.4% of 400,000 active. KB-V1 MDR cells viability, CellTiter-Glo, 72 h. AID 1347076, 2019; also: nearly all actives have a fitted effect of over 60% in size
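KB-V1 MDR subline cells in DMEM (phenol-red free, 10% FBS) exposed to compounds in qHTS concentration series for 72 h at 37 degrees C. Viability read by CellTiter-Glo luminescence; concentration-effect curves fitted after normalization and correction.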
HT1080-NT tox: qHTS for induction of synthetic lethality in tumor cells producing 2HG: qHTS for the HT-1080-NT fibrosarcoma cell line. HT-1080-NT fibrosarcoma viability, CellTiter-Glo ATP luminescence, 48 h. Potency, µM (highest dose often 46.1 µM), for the others: at the top dose activity, negative = less viability, usual class: cytotoxic. 1.6% of 360,000 active. AID 686970, 2013;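 also: NT is the 2HG producing partner of a matched IDH1 knockdown line; 0% = DMSO-treated cells and -100% = media-only wells without cells; nearly all actives have a fitted effect of over 55% in size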
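Fibrosarcoma NT cells, 750 per well in 5% FBS RPMI, were exposed to compound for 48 hours. Viability: CellTiter-Glo luminescence.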
KB-3-1 cytotox: qHTS assay for MDR1-selective chemotherapeutics: Primary screen using the parental adenocarcinoma cell KB-3-1; KB-3-1 viability, CellTiter-Glo ATP luminescence, 72 h; 1.4% of 400,000 active; Potency, µM (highest dose often 46.1 µM), usual class: cytotoxic; also: nearly all actives have a fitted effect of over 60% in size
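Multi-concentration cytotoxicity screen in KB-3-1 cells grown in DMEM lacking phenol red with 10% FBS. After 72 h at 37 °C with compound, ATP-dependent luminescence was recorded.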
Active calls of the source: *; i = inactive; ? = inconclusive; . = not tested or not shown; [ ] = remark or other dose. Calls follow the shape of the dose curve; as a rule, active = well fitted curve in the direction sought with a large enough effect; inconclusive = small, poorly fitted or top-dose-only effect, or another doubt; inactive = no such curve, though single readings can be large; an effect the other way counts as inactive or inconclusive. Unless noted, % is scaled to controls: 0 for no effect and ±100 for the full control effect; potency is read from the fitted curve at half-maximal effect.

SMILES	DT40 TDP1 no CPT	HT1080 IDH1KD tx	DT40 TDP1 CPT	KB-V1 cytotox	HT1080-NT tox	KB-3-1 cytotox
COc1ccc(OC)c(S(=O)(=O)N2CCCCCC2)c1	6%	-8%[9.24 µM]	8%	?	0%	i
COc1ccc(C(c2nnnn2C2CCCC2)N2CCN(C(=O)c3ccco3)CC2)cc1OC (stereo not drawn)	0%	-5%	2%	i	-10%	i
C=CCNc1nc2ccccc2nc1NS(=O)(=O)c1ccc(OC)cc1	1%	11%	?	i	8%	i
O=C(Cn1ncc2c3ccccc3n(Cc3ccccc3)c2c1=O)Nc1ccccc1C(F)(F)F	?	.	?	i	.	i
CCN1CCN(CCC(=O)Nc2cccc(C)c2)CC1	21%	3%	18%	i	-1%	i
O=C(Nc1ccc(F)cc1)Nc1nnc(Cc2ccccc2)s1	?	-13%	-15%	i	-5%	i
CCN1CCN(CCCNC(=O)CCC(=O)N2CCOc3ccc(Cl)cc32)CC1	8%	0%	1%	i	1%	i
COc1cccc(NC(=S)N2CCC(c3ccc(C)cc3)C2)c1 (stereo not drawn)	7.3µM*	-20%	12µM*	i	1%	?
Cc1csc(N/N=C\c2cccnc2)n1	5.2µM*	0%	2.9µM*	i	12%	i
O=S(=O)(Nc1nc(-c2ccccc2)cs1)c1cc(Cl)ccc1Cl	-5%	-20%	9%	i	-7%	i
Cc1ccc(C)c(NC(=O)CSc2c(C)cnc3c2c(=O)n(C)c(=O)n3C)c1	7%	.	4%	i	.	i
COc1ccccc1CNC(=O)Cn1ncc2c3ccccc3n(Cc3ccccc3C)c2c1=O	16µM*	.	7.3µM*	i	.	i
COc1ccccc1NC(=O)c1ccc[n+]([O-])c1	22%	21%	0%	i	20%	i
COc1ccc(C2(c3ccc(OC)cc3)NC(=O)N(Cn3nnc4ccccc4c3=O)C2=O)cc1	?	-14%	21µM*	i	-16%	i
CCN1C(=O)[C@H]2[C@@H](c3ccc(-c4ccc(F)cc4)cc3)N[C@@](CC(C)C)(C(=O)OC)[C@H]2C1=O	18µM*	-2%	13µM*	?	0%	i
CC(CC(=O)N1CCN(c2ccccc2)CC1)S(=O)(=O)c1ccc2c(c1)NC(=O)CO2 (stereo not drawn)	?	-7%	21µM*	i	-17%	?
Cc1ccc(OCc2nc3ccccc3n2CC(C)C)cc1	23µM*	.	?	i	.	i
CC1CCCC(NC(=S)Nc2ccc(SC(F)F)cc2)C1C (stereo not drawn)	?	?	?	23µM*	?	18µM*
CCOC(=O)c1c(CN2CCN(CCO)CC2)n(C)c2cc(Br)c(OC)cc12	?	?	?	?	?	i
